Experimental data taken from PubChem BioAssay AID488841 (Sanford-Burnham Center for Chemical Genomics, 2010).
Among all 1,400 compounds or so, about 380 (27%) were called active.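 The calls were made as follows: active = mean inhibition above 50% across duplicate retests at 10 µM; inactive = the rest.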 The list shows a part of the results.

Experiment: yeast NALP1 reporter signal suppression – S. cerevisiae, luminescence, single concentration, NALP1 inhibitor project, confirmation (AID 488841);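 also: plate controls were DMSO in galactose medium for no effect and cells in plain SD medium for full effect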
Conditions: S. cerevisiae NALP1/ASC/Caspase-1 reporter, beta-gal luminescence; at 10 µM; hits give high values

SMILES	inhibition
COc1ccccc1NC(=O)Nc1ccc2c(c1)nnn2C	18.6% (inactive)
CS(=O)(=O)N1CCC(C(=O)Nc2ccc3c(c2)OCO3)CC1	30.6% (inactive)
CC1CCCC/C1=N\Nc1ccc(S(N)(=O)=O)cc1[N+](=O)[O-] (stereo not given)	30.3% (inactive)
CCN1CCN(Cc2cccc(Oc3ccccc3)c2)CC1	34.3% (inactive)
O=C(c1ccccc1)c1c2c(cc3sc4ccccc4[n+]13)-c1cccc3cccc-2c13	35.5% (inactive)
Cc1ccc(NC(=O)c2cccc(S(=O)(=O)N(C)c3ccccc3)c2)cc1S(=O)(=O)N1CCOCC1	28.9% (inactive)
CCN1CCN(c2cc3c(cc2F)c(=O)c(C(=O)O)cn3C2CC2)CC1	14.2% (inactive)
O=C(Nc1nccs1)c1sc2ccccc2c1Cl	61.4% (active)
CN(C)CCCN(C(=O)c1ccc2c(c1)CCCC2)c1nc2ccc(F)cc2s1	64.8% (active)
COc1ccc(/C=C2/CCc3ccccc3C2=O)cc1OC	59.9% (active)
CCOC(=O)C1=C(O)c2ccccc2C(=O)/C1=C\c1ccc(C)cc1	30.2% (inactive)
Cc1ccccc1OCCCSc1nc2ccccc2[nH]1	63% (active)
O=C(Cc1ccc([N+](=O)[O-])cc1)c1ccc(O)cc1O	39% (inactive)
O=C(O)c1ccc2c(c1)N(Cc1cccc(F)c1)C(=O)CS2	19% (inactive)
CCc1cccc(C)c1NC(=S)NCCc1c(C)[nH]c2ccc(C)cc12	34.2% (inactive)
CSc1ccc2c(c1)N(CCC1CCCCN1C)c1ccccc1S2 (stereo not given)	71.1% (active)
COc1cc(/C=C(\NC(C)=O)C(=O)Nc2cccc(O)c2)ccc1OC(C)=O	28.1% (inactive)
N#Cc1cnn(-c2ncnc3sc4c(c23)CCCC4)c1N	33.3% (inactive)
Cc1cccc(Cn2c(C(C)(C)C)cc3cccnc32)c1	26% (inactive)
O=C(Nc1nc(-c2ccccn2)cs1)c1ccc(Cl)s1	24.1% (inactive)
CC(/C=N/NC(=O)c1c(Br)cnn1C)=C\c1ccccc1	54.4% (active)
CN(C)Cc1ccccc1COc1ccccc1	23.2% (inactive)
O=C(O)C1C2C=CC(C2)C1C(=O)NCc1ccc(Cl)c(Cl)c1 (stereo not given)	33.5% (inactive)
COC(=O)N/N=C/c1ccc(-c2cccc(Cl)c2)o1	68.8% (active)
CC(C)CN=C(NS(=O)(=O)c1ccccc1)C(Cl)(Cl)Cl	43.6% (inactive)

SMILES	inhibition
CN(C)C(=N)c1n[nH]nc1SCc1ccccc1	19.9% (inactive)
CC/C(=N\NC(=O)c1ccccc1Cl)c1ccc(Br)s1	38.6% (inactive)
Brc1ccc(C=Nc2ccc(Nc3ccccc3)cc2)s1	51.1% (active)
O=C1CC(Sc2nnnn2-c2ccccc2)C(=O)N1c1cccc(Cl)c1 (stereo not given)	59.5% (active)
COc1ccc(NC(=O)C2CCN(C(=O)c3ccc(OC)cc3)CC2)cc1	18.7% (inactive)
COc1ccc(C(=O)Nc2ccc(S(=O)(=O)Nc3nccc(C)n3)cc2)cc1OC	31.2% (inactive)
O=C1OC(/C=C/c2ccc(Cl)cc2)=NC/1=C/c1ccco1	36.4% (inactive)
CCCOc1ccc(C(=O)c2nc3c(n2O)CCCCC3)cc1	22.7% (inactive)
c1ccc(-c2c[nH]c3[n+]2CCCCC3)cc1	26.2% (inactive)
Cc1cccc(Oc2nc(CN3CCOCC3)nc3sc4c(c23)CCCC4)c1	51.5% (active)
CCOc1ccc(NC(=O)/C=C/c2ccccc2)c([N+](=O)[O-])c1	31.1% (inactive)
CN1CCN(C2=C(Cl)C(=O)C(c3cnc(N4CCCCC4)s3)=C(Cl)C2=O)CC1	29.9% (inactive)
CCOC(=O)c1c(C)n(C)c2cc(-c3ccc(C)cc3)c(O)cc12	24.9% (inactive)
CN(C)S(=O)(=O)c1ccc(N2CCCC2)c(C(=O)Nc2nc3ccccc3s2)c1	36.7% (inactive)
CNc1ccccc(-c2ccc3ccccc3n2)c1=O	24.8% (inactive)
CC(C)(C)c1cc(C(=O)O)n[nH]1	-1.95% (inactive)
O=C(/C=C/c1cccs1)c1cc(Br)ccc1OC(=O)N1CCOCC1	28.1% (inactive)
Cc1cc(N/N=C/c2ccccc2)nc(NCc2ccccc2)n1	58.4% (active)
N#CC(C#N)=C(Nc1ccc(F)cc1)SCc1cccc(Br)c1	50.1% (active)
O=c1sc(Nc2ccccc2)nc2ccsc12	78.8% (active)
CCOc1cc(CNCc2ccncc2)cc(Br)c1OCc1ccc(F)cc1	69.7% (active)
O=C(COC(=O)CCC1CCCCC1)Nc1ccc(OC(F)F)cc1	19.5% (inactive)
CCc1ccc(OCCNC(=O)OCc2ccccc2)cc1	48.8% (inactive)
Clc1ccc(Cn2c(/C=C/c3ccco3)nc3ccccc32)cc1	29.2% (inactive)
O=P(CCCCCCCCCP(=O)(c1ccccc1)c1ccccc1)(c1ccccc1)c1ccccc1	39% (inactive)

SMILES	inhibition
Cc1ccc(C(=O)NCCc2cccc(Cl)c2)cc1[N+](=O)[O-]	53.2% (active)
CCOC(=O)C(C(=O)OCC)C(C(=O)OCC)N1CCOCC1 (stereo not given)	64.8% (active)
O=C(COc1ccc(CO)cc1Cl)Nc1ccc(F)cc1	25.6% (inactive)
COC(=O)c1ccccc1NC(=O)CN1CCC(n2nnc3cc(F)ccc32)CC1	24.9% (inactive)
CCn1nccc1C(=O)Nc1ccc(Cl)cn1	35.4% (inactive)
COc1cccc(N2C(=O)C(O)=C(C(C)=O)C2c2ccc(OC)c(OC)c2)c1 (stereo not given)	33.1% (inactive)
CC1(C)CC(=O)C2=C(C1)OC(N)=C([N+](=O)[O-])C2c1cccs1 (stereo not given)	42.5% (inactive)
Clc1ccc(OCCCN2CCCC2)cc1Cl	39.5% (inactive)
CCCCOC(=O)Oc1ccc2c(=O)c(Oc3cc(C)cc(C)c3)coc2c1	45.8% (inactive)
Cc1cc2ncn(/N=C/c3ccc([N+](=O)[O-])s3)c2cc1C	65.3% (active)
CCn1c(C)[n+](CC(O)COCC2CC=CCC2)c2ccccc21 (stereo not given)	40% (inactive)
COC(=O)c1ccc(NC(=O)C(=O)N2CCCC2)cc1	45.1% (inactive)
CCOC(=O)CSc1nnc(-c2ccccc2)c(=O)[nH]1	33.8% (inactive)
COc1ccc(-c2csc3ncnc(Oc4cccc5ccc(C)nc45)c23)cc1	67.6% (active)
Nc1nc(-c2ccc(Oc3ccccc3)cc2)cs1	98.5% (active)
O=C(Nc1cccnc1)Nc1ccc2c(c1)OCO2	32.1% (inactive)
COC(=O)c1cc(=O)n(-c2c(Cl)cc(C(F)(F)F)cc2Cl)[nH]1	28.1% (inactive)
CCN(CC)c1ccc(/C=N/OC(C)C(=O)Nc2ccc(C)cc2)cc1 (stereo not given)	41% (inactive)
c1ccc(-c2c(-c3ccccc3)n(Cc3ccco3)c3ncnc(NCCCn4ccnc4)c23)cc1	38% (inactive)
CCC(Cc1ccccc1)NC(=O)C1CCN(S(=O)(=O)c2c(C)noc2C)CC1 (stereo not given)	26.1% (inactive)
CCN(c1cccc(C)c1)S(=O)(=O)c1cccc(C(=O)O)c1	26.2% (inactive)
CCOC(=O)c1cc(-c2ccccc2)n(CC(=O)Nc2ccc(OC)c(OC)c2)c1C	25.8% (inactive)
CCOc1oc(-c2ccc(OC)cc2)nc1C(F)(F)F	24.1% (inactive)
COc1ccc(C(=O)Cn2c(C(=O)/C=C/c3ccccc3)nc3ccccc32)cc1	25.8% (inactive)
Cc1ccc(OC(=S)Nc2ccc(O)cc2)cc1	90.7% (active)

SMILES	inhibition
Cc1ccc(S(=O)(=O)N[C@@H](Cc2ccccc2)C(=O)CCl)cc1	-1.6% (inactive)
COc1ccc(C)cc1NC(=O)c1ccc(OC(F)F)cc1	59.4% (active)
O=C(Nc1ccc2oc(-c3ccccc3)nc2c1)c1ccco1	86.7% (active)
COc1cc(NC(=O)c2cccs2)cc(OC)c1	78.8% (active)
CC(C)C(=O)N(Cc1ccccc1)c1ccccn1	19.8% (inactive)
O=C(O)[C@@H](c1ccccc1)N1Cc2ccccc2C1=O	26.9% (inactive)
O=C(CSCc1cnn(-c2ccccc2)c1-n1cccc1)NCc1ccc2c(c1)OCO2	50% (active)
Cc1ccc(NC(=O)Cn2cccc2)c(C)c1	27.8% (inactive)
O=C1CSC(=S)N1c1ccc(O)cc1	95.2% (active)
C=CCc1cccc(/C=N/c2nc3ccccc3n2CC)c1O	15.8% (inactive)
Clc1ccc(OCCN2CCCCC2)cc1Cl	39.4% (inactive)
CCN(CC1COc2ccccc2O1)S(=O)(=O)c1ccc(C)cc1 (stereo not given)	39.2% (inactive)
CC1(C)Cc2c(c(N3CCOCC3)nc3sc4c(NCCN5CCOCC5)nnnc4c23)CS1	27.2% (inactive)
COc1cc(/C=C2/CCc3ccccc3C2=O)cc(OC)c1OC	53% (active)
CCOc1ccccc1N/C=C(\C#N)c1nc2ccccc2n1C	12.5% (inactive)
CCOC(=O)C(=O)C1=C(N2CCOCC2)/C(=C\c2ccc(F)cc2)CC1	33.4% (inactive)
COc1cccc(CNC(=O)CSc2ccc(-c3ccncc3)nn2)c1	34.1% (inactive)
CC(=O)n1cc(-c2ccncc2)c2ccccc21	46.6% (inactive)
Cn1c2ccccc2c(=O)c2c(=O)n(C3CCCCCC3)c(C3CCCCC3)nc21	41% (inactive)
O=C(O)C1CCN(C(=O)c2csc(-c3ccc4c(c3)CCO4)n2)CC1	22.9% (inactive)
C=CCn1c(CNC(=O)c2cccs2)nnc1SCC(=O)Nc1ccc(C(=O)O)cc1	24.2% (inactive)
c1ccc(-c2noc(-c3ccccc3-c3ccccc3)n2)cc1	23.8% (inactive)
O=C1c2ccccc2C(Nc2ccc(Cl)cn2)N1Cc1ccccc1 (stereo not given)	55.5% (active)
Cc1cccc(C)c1NC(=O)C(Cl)C(=O)c1ccccc1 (stereo not given)	12.7% (inactive)
Cc1cc2ccccc2n1CCNCc1c(C(=O)N2CCOCC2)nc2ccccn12	28.2% (inactive)
